Inconclusive results are not listed. The source made the active and inactive calls. Calls come from the whole dose curve; as a rule, active = well fitted curve in the direction sought with a large enough effect in the repeat runs; inconclusive = weak or mixed curves; inactive = no such curve, though single readings can be large; an effect the other way counts as inactive or inconclusive.
Assays:
[1] = qHTS RealTime-Glo MT Cell Viability Assay in HepG2 cells - 24 hour (AID 1224867); note: nearly all actives have a fitted effect of over 50% in size
Summary of the method: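 Tox21 10K library screened in qHTS format on HepG2 cells carrying RealTime-Glo reagents. Compounds were added after a 5 h preincubation, and the luminescent signal from continuous culture was measured repeatedly during 40 h treatment.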

[2] = qHTS RealTime-Glo MT Cell Viability Assay in HEK293 cells - 32 hour (AID 1224868); note: top concentration of the series differs between compounds; nearly all actives have a fitted effect of over 50% in size
Summary of the method: (§1)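 Luminescence generated by NanoLuc from substrate produced by living HEK293 cells served as the viability signal. Each value reflects the reading at its stated time point during continuous 40 h compound exposure at 37 C.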

[3] = A CellTox Green Cytotoxicity Assay to monitor cytotoxicity in HEK293 cells - 0 hour (AID 1224869); note: nearly all actives have a fitted effect of over 50% in size
Summary of the method: (§2)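 HEK293 cells premixed with CellTox Green dye were seeded at 600 cells/well and left 5 h at 37 C/5% CO2 before pin transfer of 23 nL compound in DMSO. Fluorescence from dye bound to dead-cell DNA was read during 40 h treatment.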

[4] = qHTS RealTime-Glo MT Cell Viability Assay in HepG2 cells - 40 hour (AID 1224870); note: nearly all actives have a fitted effect of over 50% in size
Summary of the method: (§3)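 Real-time viability: cells seeded at 600 per well together with NanoLuc and cell-permeant prosubstrate, compounds added after 5 h incubation. Luminescence tracked at 0, 8, 16, 24, 32 and 40 h of exposure.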

[5] = A CellTox Green Cytotoxicity Assay to monitor cytotoxicity in HEK293 cells - 40 hour (AID 1224871); note: nearly all actives have a fitted effect of over 45% in size
Summary of the method: as §2

[6] = qHTS RealTime-Glo MT Cell Viability Assay in HEK293 cells - 16 hour (AID 1224872)
Summary of the method: as §1

[7] = qHTS RealTime-Glo MT Cell Viability Assay in HepG2 cells - 8 hour (AID 1224873); note: nearly all actives have a fitted effect of over 55% in size
Summary of the method: as §3

[8] = qHTS RealTime-Glo MT Cell Viability Assay in HEK293 cells - 40 hour (AID 1224874); details: RealTime-Glo luminescence; max response: hits give low values; note: nearly all actives have a fitted effect of over 50% in size
Summary of the method: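 HEK293 cells mixed with RealTime-Glo reagents (NanoLuc plus cell-permeant prosubstrate) at 600 cells/well, preincubated 5 h at 37 C/5% CO2, then given 23 nL compound in DMSO. Nonlytic luminescence from viable cells was read at 0, 8, 16, 24, 32 and 40 h.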

[9] = A CellTox Green Cytotoxicity Assay to monitor cytotoxicity in HEK293 cells - 24 hour (AID 1224875); note: series mostly up to about 77 µM; nearly all actives have a fitted effect of over 45% in size
Summary of the method: as §2
% is set by controls: 0 for no effect and ±100 for the full control effect.

CCC(C)N (stereo unspecified)
inactive: outcome [1] | Potency [2] | Potency [3] | outcome [4] | Potency [5] | Potency [6] | outcome [7] | max response [8] -5.31% | Potency [9]

CN(C)CCCNCCC#N
inactive: outcome [1] | Potency [2] | Potency [3] | outcome [4] | Potency [5] | Potency [6] | outcome [7] | max response [8] 6.65% | Potency [9]

C=C(C)[C@@H]1CC[C@@H](C)C[C@@H]1O
inactive: outcome [1] | Potency [2] | Potency [3] | outcome [4] | Potency [5] | Potency [6] | outcome [7] | max response [8] 0.357% | Potency [9]

CCNC(=O)/C=C/c1cccc(Br)c1
inactive: outcome [1] | Potency [2] | Potency [3] | outcome [4] | Potency [5] | Potency [6] | outcome [7] | max response [8] 1.9% | Potency [9]

CCOC(=O)OCC/C(SC(=O)OCC)=C(\C)N(C=O)Cc1cnc(C)nc1N
inactive: outcome [1] | Potency [2] | Potency [3] | outcome [4] | Potency [5] | Potency [6] | outcome [7] | max response [8] 4.82% | Potency [9]

O=C1NC2NC(=O)NC2N1 (stereo unspecified)
inactive: outcome [1] | Potency [2] | Potency [3] | outcome [4] | Potency [5] | Potency [6] | outcome [7] | max response [8] 1.34% | Potency [9]

Nc1cc(S(=O)(=O)O)ccc1S(=O)(=O)O
inactive: outcome [1] | Potency [2] | Potency [3] | outcome [4] | Potency [5] | Potency [6] | outcome [7] | max response [8] 21% | Potency [9]

Nc1cc(C(=O)O)ccc1Cl
inactive: outcome [1] | Potency [2] | Potency [3] | outcome [4] | Potency [5] | Potency [6] | outcome [7] | max response [8] 6.48% | Potency [9]

COCCOCCOCCOC
inactive: outcome [1] | Potency [2] | Potency [3] | outcome [4] | Potency [5] | Potency [6] | outcome [7] | max response [8] 2.64% | Potency [9]

C[C@H]1O[C@H](O[C@H]2[C@H](O)[C@@H](O)[C@@H](O[C@H]3[C@H](O)[C@@H](O)[C@H](O)O[C@@H]3CO)O[C@@H]2CO)[C@H](O)[C@@H](O)[C@@H]1N[C@H]1C=C(CO)[C@@H](O)[C@H](O)[C@H]1O
inactive: outcome [1] | Potency [2] | Potency [3] | outcome [4] | Potency [5] | Potency [6] | outcome [7] | max response [8] 6.78% | Potency [9]

CCCCC(=O)N(C)C
inactive: outcome [1] | Potency [2] | Potency [3] | outcome [4] | Potency [5] | Potency [6] | outcome [7] | max response [8] 1.13% | Potency [9]

CC(CC(=O)O)CC(C)(C)C (stereo unspecified)
inactive: outcome [1] | Potency [2] | Potency [3] | outcome [4] | Potency [5] | Potency [6] | outcome [7] | max response [8] -0.126% | Potency [9]

O=c1[nH]c(=O)c2[nH]c(=O)[nH]c2[nH]1
inactive: activity change, negative = cytotoxicity [1] 1.41% [at 6.97 µM] | activity change, negative = cytotoxic [2] 9.11% [at 6.97 µM] | cytotoxicity [3] -14.8% [at 6.97 µM] | activity change, negative = cytotoxic [4] 0.76% [at 6.97 µM] | cytotoxicity increase [5] -13.3% [at 6.97 µM] | activity change, negative = cytotoxicity [6] 9.21% [at 6.97 µM] | viability change, negative = cytotoxic [7] 1.36% [at 6.97 µM] | max response [8] 10.6% | activity change [9] -9.62% [at 6.97 µM, hits give high values]

CCOC(=O)C(C)(C)C
inactive: outcome [1] | Potency [2] | Potency [3] | outcome [4] | Potency [5] | Potency [6] | outcome [7] | max response [8] -0.816% | Potency [9]

COc1ccc(OC)c(NC(=O)CC(C)=O)c1
inactive: outcome [1] | Potency [2] | Potency [3] | outcome [4] | Potency [5] | Potency [6] | outcome [7] | max response [8] 2.24% | Potency [9]

CC(C)COC(=O)CCCCC(=O)OCC(C)C
inactive: outcome [1] | Potency [2] | Potency [3] | outcome [4] | Potency [5] | Potency [6] | outcome [7] | max response [8] -8.63% | Potency [9]

Cc1cc(C)cc([N+](=O)[O-])c1
inactive: outcome [1] | Potency [2] | Potency [3] | outcome [4] | Potency [5] | Potency [6] | outcome [7] | max response [8] -13.7% | Potency [9]

NS(=O)(=O)c1cc2c(cc1Cl)NC(C(Cl)Cl)NS2(=O)=O (stereo unspecified)
inactive: outcome [1] | Potency [2] | Potency [3] | outcome [4] | Potency [5] | Potency [6] | outcome [7] | max response [8] 2.25% | Potency [9]

C=CCOCC(O)CCl (stereo unspecified)
inactive: outcome [1] | Potency [2] | Potency [3] | outcome [4] | Potency [5] | Potency [6] | outcome [7] | max response [8] 0.946% | Potency [9]

CCN(Cc1cccc(S(=O)(=O)O)c1)c1ccccc1
inactive: outcome [1] | Potency [2] | Potency [3] | outcome [4] | Potency [5] | Potency [6] | outcome [7] | max response [8] 0.413% | Potency [9]

CO/N=C(/C(=O)N[C@@H]1C(=O)N2C(C(=O)O)=C(Cn3nnc(C)n3)CS[C@H]12)c1csc(N)n1
inactive: outcome [1] | Potency [2] | Potency [3] | outcome [4] | Potency [5] | Potency [6] | outcome [7] | max response [8] 1.17% | Potency [9]

CCOC(=O)CC(CC(=O)OCC)(OC(C)=O)C(=O)OCC
inactive: outcome [1] | Potency [2] | Potency [3] | outcome [4] | Potency [5] | Potency [6] | outcome [7] | max response [8] -6.27% | Potency [9]

O=c1cc(O)c(Cl)c[nH]1
inactive: outcome [1] | Potency [2] | Potency [3] | outcome [4] | Potency [5] | Potency [6] | outcome [7] | max response [8] 4.88% | Potency [9]

O=C1OC(=O)c2cc(Oc3ccc4c(c3)C(=O)OC4=O)ccc21
inactive: outcome [1] | Potency [2] | Potency [3] | outcome [4] | Potency [5] | Potency [6] | outcome [7] | max response [8] 3.57% | Potency [9]

O=C(O)c1ccccc1C(=O)OCc1ccccc1
inactive: outcome [1] | Potency [2] | Potency [3] | outcome [4] | Potency [5] | Potency [6] | outcome [7] | max response [8] 3.76% | Potency [9]

CCC1Nc2cc(Cl)c(S(N)(=O)=O)cc2S(=O)(=O)N1 (stereo unspecified)
inactive: outcome [1] | Potency [2] | Potency [3] | outcome [4] | Potency [5] | Potency [6] | outcome [7] | max response [8] -2.14% | Potency [9]

C=CCCCCCCCCCCC
inactive: activity change, negative = cytotoxicity [1] 0.824% [at 6.97 µM] | activity change, negative = cytotoxic [2] 7.22% [at 6.97 µM] | cytotoxicity [3] 3.23% [at 6.97 µM] | activity change, negative = cytotoxic [4] -0.414% [at 6.97 µM] | cytotoxicity increase [5] 0.236% [at 6.97 µM] | activity change, negative = cytotoxicity [6] 6.31% [at 6.97 µM] | viability change, negative = cytotoxic [7] 1.47% [at 6.97 µM] | max response [8] 6.19% | activity change [9] -0.54% [at 6.97 µM, hits give high values]

O=C(O)c1ccccc1C(=O)Nc1ccc(S(=O)(=O)Nc2nccs2)cc1
inactive: outcome [1] | Potency [2] | Potency [3] | outcome [4] | Potency [5] | Potency [6] | outcome [7] | max response [8] -1.33% | Potency [9]

Cc1cccc(C(=O)O)c1[N+](=O)[O-]
inactive: outcome [1] | Potency [2] | Potency [3] | outcome [4] | Potency [5] | Potency [6] | outcome [7] | max response [8] 0.185% | Potency [9]

CCCC(C)CC (stereo unspecified)
inactive: outcome [1] | Potency [2] | Potency [3] | outcome [4] | Potency [5] | Potency [6] | outcome [7] | max response [8] 1.42% | Potency [9]

CC1(N)CCC(C(C)(C)N)CC1 (stereo unspecified)
inactive: outcome [1] | Potency [2] | Potency [3] | outcome [4] | Potency [5] | Potency [6] | outcome [7] | max response [8] -1.45% | Potency [9]

COc1cc2c3cc1Oc1cc(ccc1O)C[C@@H]1c4c(cc(OC)c(O)c4Oc4ccc(cc4)C[C@@H]3N(C)CC2)CC[N+]1(C)C
inactive: outcome [1] | Potency [2] | Potency [3] | outcome [4] | Potency [5] | Potency [6] | outcome [7] | max response [8] 3.06% | Potency [9]

CCN(CC)C(=O)C1CN2CCc3cc(OC)c(OC)cc3C2CC1OC(C)=O (stereo unspecified)
inactive: outcome [1] | Potency [2] | Potency [3] | outcome [4] | Potency [5] | Potency [6] | outcome [7] | max response [8] -4.78% | Potency [9]

Cc1nc([N+](=O)[O-])cn1-c1ccc([N+](=O)[O-])cc1
inactive: outcome [1] | Potency [2] | Potency [3] | outcome [4] | Potency [5] | Potency [6] | outcome [7] | Potency [9]

CCC(=O)c1ccc(O)cc1
inactive: outcome [1] | Potency [2] | Potency [3] | outcome [4] | Potency [5] | Potency [6] | outcome [7] | Potency [9]

CCCCC(CC)CNC(=O)CC(C)OC(=O)CCC(=O)O (stereo unspecified)
inactive: outcome [1] | Potency [2] | Potency [3] | outcome [4] | Potency [5] | Potency [6] | max response [8] 3.69% | Potency [9]

CO[Si](CCCCl)(OC)OC
inactive: outcome [1] | Potency [2] | Potency [3] | outcome [4] | Potency [5] | Potency [6] | max response [8] 28.4%

SCCSCCS
inactive: outcome [1] | Potency [2] | Potency [3] | outcome [4] | Potency [5] | Potency [6] | max response [8] -1.15% | Potency [9]

CCN(CCC#N)c1ccccc1
inactive: outcome [1] | Potency [2] | Potency [3] | outcome [4] | Potency [5] | Potency [6] | max response [8] 2.36% | Potency [9]

CC(=O)OC(C)c1ccccc1 (stereo unspecified)
inactive: outcome [1] | Potency [2] | Potency [3] | outcome [4] | Potency [5] | Potency [6] | outcome [7] | max response [8] 0.769% | Potency [9]

O=C(c1ccc2c(c1)C(=O)OC2=O)c1ccc2c(c1)C(=O)OC2=O
inactive: outcome [1] | Potency [2] | Potency [3] | outcome [4] | Potency [5] | Potency [6] | outcome [7] | max response [8] -1.77% | Potency [9]

CCOC(=O)C(=O)c1csc(NC=O)n1
inactive: outcome [1] | Potency [2] | Potency [3] | outcome [4] | Potency [5] | Potency [6] | outcome [7] | max response [8] 0.45% | Potency [9]

From PubChem BioAssay (Tox21)
